# Reference: PubChem BioAssay AID504333 (National Center for Advancing Translational Sciences (NCATS), 2011)
# Among all 360,000 compounds or so, about 16,000 (4.4%) were called active. Inconclusive results (about 9%) are left out. Calls follow the shape of the dose curve; as a rule, active = well fitted inhibition curve with a large enough effect; inconclusive = small, poorly fitted or top-dose-only effect; inactive = no such curve, though single readings can be large or run the other way. The entries come from a sample that favours actives as a whole.
# Target: Bromodomain adjacent to zinc finger domain protein 2B (Homo sapiens) (UniProt Q9UIF8)
# Sequence (Q9UIF8 whole entry, looked up, the tested form may be a part): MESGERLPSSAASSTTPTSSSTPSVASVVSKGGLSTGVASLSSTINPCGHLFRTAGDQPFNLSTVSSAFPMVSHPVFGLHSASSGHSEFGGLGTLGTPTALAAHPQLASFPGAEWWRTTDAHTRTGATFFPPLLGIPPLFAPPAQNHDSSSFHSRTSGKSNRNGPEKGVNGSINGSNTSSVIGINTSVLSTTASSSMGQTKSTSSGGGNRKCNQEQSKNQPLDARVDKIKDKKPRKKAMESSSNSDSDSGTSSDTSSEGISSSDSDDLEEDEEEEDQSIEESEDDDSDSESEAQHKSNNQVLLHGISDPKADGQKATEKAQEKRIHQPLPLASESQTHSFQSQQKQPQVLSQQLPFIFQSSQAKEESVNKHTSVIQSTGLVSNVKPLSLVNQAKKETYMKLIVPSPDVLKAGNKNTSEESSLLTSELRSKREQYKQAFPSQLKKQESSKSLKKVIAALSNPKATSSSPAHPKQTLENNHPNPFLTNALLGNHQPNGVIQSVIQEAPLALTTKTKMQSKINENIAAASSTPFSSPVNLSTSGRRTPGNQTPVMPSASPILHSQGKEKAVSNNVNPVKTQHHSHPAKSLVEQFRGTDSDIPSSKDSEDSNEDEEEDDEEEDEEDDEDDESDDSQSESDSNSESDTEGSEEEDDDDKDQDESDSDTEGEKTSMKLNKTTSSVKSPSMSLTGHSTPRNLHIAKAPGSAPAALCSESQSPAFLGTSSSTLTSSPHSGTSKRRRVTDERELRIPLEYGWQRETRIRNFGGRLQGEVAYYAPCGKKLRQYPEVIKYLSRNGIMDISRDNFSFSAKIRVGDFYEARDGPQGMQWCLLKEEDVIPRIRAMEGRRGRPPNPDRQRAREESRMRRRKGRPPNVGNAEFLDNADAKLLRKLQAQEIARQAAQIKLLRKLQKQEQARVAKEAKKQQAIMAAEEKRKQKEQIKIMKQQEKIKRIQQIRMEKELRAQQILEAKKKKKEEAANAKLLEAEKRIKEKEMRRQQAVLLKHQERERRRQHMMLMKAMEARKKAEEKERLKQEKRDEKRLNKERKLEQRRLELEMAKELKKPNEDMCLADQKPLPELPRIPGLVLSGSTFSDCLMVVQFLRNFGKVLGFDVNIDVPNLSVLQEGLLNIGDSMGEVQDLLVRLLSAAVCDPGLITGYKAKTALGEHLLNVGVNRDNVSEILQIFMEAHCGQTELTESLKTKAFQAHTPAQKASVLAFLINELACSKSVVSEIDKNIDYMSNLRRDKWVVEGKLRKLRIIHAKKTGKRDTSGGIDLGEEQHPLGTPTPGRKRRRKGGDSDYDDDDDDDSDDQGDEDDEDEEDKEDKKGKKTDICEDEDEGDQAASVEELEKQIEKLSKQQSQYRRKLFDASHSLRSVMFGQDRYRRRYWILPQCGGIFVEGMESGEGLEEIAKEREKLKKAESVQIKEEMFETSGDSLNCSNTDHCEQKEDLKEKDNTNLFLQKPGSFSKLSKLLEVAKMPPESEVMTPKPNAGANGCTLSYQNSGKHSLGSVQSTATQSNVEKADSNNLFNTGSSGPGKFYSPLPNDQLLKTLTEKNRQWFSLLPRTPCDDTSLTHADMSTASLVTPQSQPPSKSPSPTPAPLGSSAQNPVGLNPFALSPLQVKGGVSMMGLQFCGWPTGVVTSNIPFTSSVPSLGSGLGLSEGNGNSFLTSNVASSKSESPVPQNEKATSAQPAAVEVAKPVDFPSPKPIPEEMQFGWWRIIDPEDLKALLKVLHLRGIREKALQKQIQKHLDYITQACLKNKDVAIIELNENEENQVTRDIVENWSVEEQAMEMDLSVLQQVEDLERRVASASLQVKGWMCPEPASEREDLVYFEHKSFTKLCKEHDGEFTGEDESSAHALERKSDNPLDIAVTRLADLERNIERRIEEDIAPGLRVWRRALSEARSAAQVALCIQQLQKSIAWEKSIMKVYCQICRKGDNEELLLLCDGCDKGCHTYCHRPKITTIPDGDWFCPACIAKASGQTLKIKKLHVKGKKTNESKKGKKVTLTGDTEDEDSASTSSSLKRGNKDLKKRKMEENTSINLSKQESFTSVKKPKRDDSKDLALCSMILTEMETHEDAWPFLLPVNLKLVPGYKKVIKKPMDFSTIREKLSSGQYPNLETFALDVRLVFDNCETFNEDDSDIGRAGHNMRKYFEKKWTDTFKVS
# Experiment: qHTS Assay for Inhibitors of BAZ2B; also: nearly all actives have a fitted effect of over 60% in size
# Conditions: AlphaScreen BAZ2B-H3K14Ac peptide displacement; series mostly up to 114 µM; activity change, negative = inhibition: at the top concentration
# How it was run: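 AlphaScreen displacement: compounds (up to 110uM) incubated 30 min at room temperature with a preformed 50 nM BAZ2B/50 nM biotinylated H3K14Ac peptide complex in PBS pH 7.4 with Tween-20. Donor and acceptor beads at 10 ug/mL final added, 20 min light-protected before reading.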
# % is scaled to controls: 0 for no effect and ±100 for the full control effect; potency is read from the fitted curve at half-maximal effect.
Compound,"activity change, negative = inhibition",Potency
Cc1nc(SCCOc2ccc(Cl)cc2)[nH]c(=O)c1Cc1ccccc1,0.0225% (inactive),
COc1ccccc1-c1cc(C(F)(F)F)nc(S(=O)(=O)CCCC(=O)Nc2ccc(F)cc2F)n1,-21.3% (inactive),
COc1cc(CN(C(=O)c2ccccc2Br)c2ccccn2)cc(OC)c1OC,-18.4% (inactive),
Cc1ccccc1CNC(=O)c1cccc(NC(=O)c2nsc3ccccc23)c1,3.02% (inactive),
CC(C)(C)OC(=O)N1CCC(c2c(C(=O)NCc3ccccn3)cnn2-c2ccc(F)cc2)CC1,12.6% [at 57.1 µM] (inactive),
CC1CCN(S(=O)(=O)c2ccc3c(ccn3CCC(=O)NCc3ccc(N(C)C)cc3)c2)CC1,,28.2 µM (active)
CNCC(O)CN1CCN(c2ccccc2OC)CC1 (stereo unspecified),-26% (inactive),
N#C/C(=C/c1ccc(N2CCOCC2)o1)C(=O)N1CCOCC1,-0.368% (inactive),
COc1cc2ccccc2cc1C(=O)Nc1cccc(-c2nc3ccccc3o2)c1,1.7% (inactive),
CC(=O)NCCC(=O)Nc1cc(S(=O)(=O)N2CCOCC2)ccc1N1CCOCC1,-10.5% (inactive),
Cc1[nH]n(C)c(=O)c1N=Nc1ccc(S(C)(=O)=O)cc1,-19.1% (inactive),
COc1ccc(-n2c(SCC(N)=O)nc3c(oc4ccccc43)c2=O)cc1,3.46% (inactive),
NC(=O)CSc1nnc(NC(=O)c2ccc(Br)o2)s1,,56.2 µM (active)
O=c1ccc2c(-c3ccccc3S(=O)(=O)O)c3ccc(O)c(O)c3oc-2c1O,,1 µM (active)
CC1=C(c2ccc(C)cc2)S(=O)(=O)NC1=NCCCN1CCN(c2cc(C)ccc2C)CC1,-24.4% (inactive),
COc1cccc(C(=O)NC(=O)Nc2ccc(-c3cc(C(F)(F)F)nn3-c3ccccc3)cc2)c1,-9.64% (inactive),
Cc1csc(NC(=O)C2=COCCO2)n1,11.9% (inactive),
CC(=O)Nc1nc(C)c(-c2csc(Nc3ccc(S(N)(=O)=O)cc3)n2)s1,-12.2% (inactive),
Cc1ccc(NC(=O)c2cccs2)cc1S(=O)(=O)N(C)C,9.52% (inactive),

Compound,"activity change, negative = inhibition",Potency
Nc1cc(N)nc(SCc2ccc(Cl)cc2)n1,-2.43% (inactive),
CC(C)(C)C1CCc2c(sc(NC(=O)c3ccccc3F)c2C(=O)N2CCCCC2)C1 (stereo unspecified),1.75% (inactive),
CSc1nnc(NC(=O)c2nc(S(=O)(=O)Cc3ccc(C)cc3)ncc2Cl)s1,,56.2 µM (active)
Cc1nn(C)c2c1c(C(F)(F)F)cc(=O)n2C(C)C(=O)NCc1ccc(Cl)cc1 (stereo unspecified),-3.38% (inactive),
OC(COCc1ccco1)CN1CCN(c2ccccc2)CC1 (stereo unspecified),,89.1 µM (active)
NC(=O)C1=C[C@H](c2csc3ccccc23)C[C@H](OCc2ccc(CO)cc2)O1,-1.46% (inactive),
O=C(CCOc1ccccc1)N(Cc1cccnc1)c1nc2ccc(Cl)cc2s1,-5.67% (inactive),
Cc1cs/c(=N\N=C\c2ccc(O)cc2)n1Cc1ccco1,,44.7 µM (active)
Cc1ccc(Nc2nc(N3CCOCC3)nc(N3CCOCC3)n2)cc1Cl,-13.2% (inactive),
CCc1nc2nc(C)cc(Nc3ccc(F)c(Cl)c3)n2n1,1.95% (inactive),
COc1ccc2c(c1)c(N1CCCC1=O)c(C(=O)Nc1ccccc1C(F)(F)F)n2C,-13.3% (inactive),
CCSc1nnc(NC(=O)c2cc(=O)c3cc(C)c(C)cc3o2)s1,-3.2% (inactive),
CCc1nnc(SCc2nc(-c3cccc(C)c3)oc2C)c2cc3sc(C)cc3n12,-3.25% (inactive),
CC(OC(=O)CN1C(=O)COc2ccccc21)C(=O)NCc1ccc(F)cc1 (stereo unspecified),13.9% (inactive),
O=C(NCCS(=O)(=O)N1CCN(c2ccc(F)cc2)CC1)c1ccccc1Br,-5.66% (inactive),
Cc1cc(C)cc(NC(=S)NCCc2c[nH]c3ccccc23)c1,,28.2 µM (active)
COc1ccc(NC(=O)c2cnc(NS(=O)(=O)c3ccccc3)nc2)cc1,1.25% (inactive),
CC1CC(=S)Nc2ccccc2N1Cc1ccccc1 (stereo unspecified),,39.8 µM (active)
O=S(=O)(Nc1ccc2nc(-c3cccc(Cl)c3)oc2c1)c1ccccc1,-6.28% (inactive),

Compound,"activity change, negative = inhibition",Potency
COc1ccc(N2CCN(C(=O)c3ccc(N4CCCCS4(=O)=O)cc3)CC2)cc1,,50.1 µM (active)
CC(=O)Nc1ccc(S(=O)(=O)Oc2ccc(/C=N/N=C3/NC(=O)C(CC(=O)O)S3)cc2)cc1 (stereo unspecified),,50.1 µM (active)
CN(C(=O)c1ccc2c(c1)N(Cc1cccc(Cl)c1)C(=O)c1ccccc1S2=O)C1CCCCC1 (stereo unspecified),-10.9% (inactive),
CCOC(=O)c1[nH]c2c(c1-c1ccccc1)C(=O)CC(c1ccc(Cl)cc1)C2 (stereo unspecified),3.42% (inactive),
Cc1cccc(C2CC(=O)Oc3c2c(=O)n(C)c2ccccc32)c1 (stereo unspecified),-12.8% (inactive),
O=C(CC(c1cccs1)N1Cc2ccccc2C1=O)Nc1ccc(F)cc1F (stereo unspecified),-5.59% (inactive),
O=c1c2ccccc2ncn1/N=C/c1ccccc1,0.598% (inactive),
C#CCN(N(C)c1ncc(C(F)(F)F)cc1Cl)S(=O)(=O)c1ccc2ccccc2c1,3.53% (inactive),
Cc1nc(NC(=O)c2cccc(Cl)c2)sc1-c1csc(Nc2cccc(Cl)c2)n1,-13.5% (inactive),
CN1C(=O)c2[nH]nc(-c3ccc(F)cc3)c2C1c1ccccn1 (stereo unspecified),5.35% (inactive),
CCC(Sc1nc2n[nH]c(C)c2c(=N)n1-c1ccccc1Cl)C(=O)N(CC)CC (stereo unspecified),4.48% (inactive),
CCOC(=O)c1ccc(NC(=O)c2ncn(-c3ccccc3)n2)cc1,1.63% (inactive),
O=C(NC1CC(=O)N(c2ccc(F)cc2)C1)C1CCCCC1 (stereo unspecified),0.429% (inactive),
O=C(CCCCCN1C(=O)c2cccc3cccc(c23)C1=O)NCc1ccco1,5.06% (inactive),
Cc1ccc(Nc2c(-c3ccc(Cl)cc3)nc3sccn23)c(C)c1,,28.2 µM (active)
COc1ccc(C2=NC3(CCCCC3)N(CC(=O)Nc3ccc(C(C)C)cc3)C2=O)cc1,-0.108% (inactive),
CCc1ccccc1NC(=O)c1sc2nc3c(cc2c1N)CN(Cc1ccccc1)CC3,-6.05% (inactive),
COc1ccc(NCCc2ccccn2)cc1,,56.2 µM (active)
